± gives the standard deviation.

These results are taken from the supplement of paper PMC4022240.

T1: HaloTag-ATRX ADD domain (163-292)
T1 chain: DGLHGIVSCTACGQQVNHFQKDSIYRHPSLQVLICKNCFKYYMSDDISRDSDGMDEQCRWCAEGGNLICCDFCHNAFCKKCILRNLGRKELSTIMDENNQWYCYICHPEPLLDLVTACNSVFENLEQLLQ

One experiment has as its target T1, HaloTag-ATRX ADD domain (163-292). Put plainly: peptide microarray binding signal (635 nm), min-max normalized on array (fraction of array maximum); higher = stronger binding. Conditions: peptide region: H4 53-65; peptide modifications: H4K59me3; binder concentration: 50 nM. Summed up: (§1)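 Binding signal is the mean intensity of triplicate spots, min-max scaled within each library. Histone 13-mer peptide–cellulose conjugates were spotted in triplicate on nitrocellulose with a Cy3 tracer and blocked overnight at 4°C. Probing lasted 1 h at 4°C, either with biotin-labelled HaloTag reader fusions (10 nM to 1 μM) and streptavidin-Alexa Fluor 647 or with rabbit histone antibodies (1:10,000 to 1:2,000) and anti-rabbit Alexa 647. An Axon GenePix 4000B read signal at 635 nm and misprints at 532 nm.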
For the molecule ETRGVLKVFLENV [H4 53-65 E T R G V L Kme3 V F L E N V], the “peptide microarray binding signal” value turned out to be 0.00755 ± 0.00027.

The same experiment, now with this note: peptide region: H4 53-65; peptide modifications: H4K59me3; binder concentration: 500 nM.
As to ETRGVLKVFLENV [H4 53-65 E T R G V L Kme3 V F L E N V], the “peptide microarray binding signal” value is 0.00719 ± 0.00011.

Another experiment concerns the target HaloTag-ING2 PHD (mouse Ing2 200-280). Described as above. Conditions: peptide region: H4 53-65; peptide modifications: H4K59me3; binder concentration: 10 nM. Summed up: as §1
On to ETRGVLKVFLENV [H4 53-65 E T R G V L Kme3 V F L E N V], for which the “peptide microarray binding signal” value stood at 0.0074 ± 5.7e-05.

The same experiment, now with this note: peptide region: H4 53-65; peptide modifications: H4K59me3; binder concentration: 100 nM.
For ETRGVLKVFLENV [H4 53-65 E T R G V L Kme3 V F L E N V], the “peptide microarray binding signal” value stood at 0.006945 ± 4.9e-05.

The next experiment concerns the target anti-H3K4me3 antibody ab8580. Described as above. The settings on record: peptide region: H4 53-65; peptide modifications: H4K59me3; binder concentration: 1:2,000 dilution. Summed up:
as §1
Consider ETRGVLKVFLENV [H4 53-65 E T R G V L Kme3 V F L E N V], for which the “peptide microarray binding signal” value was determined as 0.00549 ± 0.00064.

Staying with this experiment, now noted: peptide region: H4 53-65; peptide modifications: H4K59me3; binder concentration: 1:10,000 dilution.
Regarding ETRGVLKVFLENV [H4 53-65 E T R G V L Kme3 V F L E N V], the “peptide microarray binding signal” value came out at 0.00616 ± 0.00023.

In a further experiment the target is anti-H3K9me3 antibody ab8898. Described as above. The settings on record: peptide region: H4 53-65; peptide modifications: H4K59me3; binder concentration: 1:2,000 dilution. Summed up: as §1
With ETRGVLKVFLENV [H4 53-65 E T R G V L Kme3 V F L E N V], the “peptide microarray binding signal” value is 0.017 ± 0.0023.

The experiment is the same for the next values; noted with them: peptide region: H4 53-65; peptide modifications: H4K59me3; binder concentration: 1:10,000 dilution.
ETRGVLKVFLENV [H4 53-65 E T R G V L Kme3 V F L E N V]: the “peptide microarray binding signal” value is 0.0133 ± 0.00048.

The next experiment concerns the target T1, HaloTag-ATRX ADD domain (163-292). The description is as above. Conditions: peptide region: Unmod H1 variant; binder concentration: 50 nM. In a few lines:
as §1
For KPKATPVKKAKKK [Unmod H1 variant K P K A T P V K K A K K K], the “peptide microarray binding signal” value was 0.0137 ± 0.0012.

On to KAASKAPTKKPKA [Unmod H1 variant K A A S K A P T K K P K A], for which the “peptide microarray binding signal” value was 0.0142 ± 0.00045.

As to SDMIVAAIQAEKN [Unmod H1 variant S D M I V A A I Q A E K N], the “peptide microarray binding signal” value amounted to 0.0102 ± 0.00022.

Still in this experiment, the particulars now being: peptide region: Unmod H1 variant; binder concentration: 500 nM.
Regarding KPKATPVKKAKKK [Unmod H1 variant K P K A T P V K K A K K K], the “peptide microarray binding signal” value was 0.0124 ± 0.00028.

On to KAASKAPTKKPKA [Unmod H1 variant K A A S K A P T K K P K A], for which the “peptide microarray binding signal” value was found to be 0.0141 ± 0.00028.

Regarding SDMIVAAIQAEKN [Unmod H1 variant S D M I V A A I Q A E K N], the “peptide microarray binding signal” value came out at 0.00514 ± 0.00038.

In another experiment the target is HaloTag-ING2 PHD (mouse Ing2 200-280). The description is as above. The settings on record: peptide region: Unmod H1 variant; binder concentration: 10 nM. Summed up: as §1
As for KPKATPVKKAKKK [Unmod H1 variant K P K A T P V K K A K K K], the “peptide microarray binding signal” value was 0.00209 ± 5.3e-05.

As for KAASKAPTKKPKA [Unmod H1 variant K A A S K A P T K K P K A], the “peptide microarray binding signal” value turned out to be 0.00257 ± 0.00013.

Regarding SDMIVAAIQAEKN [Unmod H1 variant S D M I V A A I Q A E K N], the “peptide microarray binding signal” value was 0.00555 ± 0.00034.

Staying with this experiment, now noted: peptide region: Unmod H1 variant; binder concentration: 100 nM.
Take KPKATPVKKAKKK [Unmod H1 variant K P K A T P V K K A K K K]: the “peptide microarray binding signal” value was found to be 0.00319 ± 0.00028.

For the molecule KAASKAPTKKPKA [Unmod H1 variant K A A S K A P T K K P K A], the “peptide microarray binding signal” value worked out at 0.019 ± 0.0066.

As to SDMIVAAIQAEKN [Unmod H1 variant S D M I V A A I Q A E K N], the “peptide microarray binding signal” value was 0.00326 ± 5.1e-05.

The target of another experiment is anti-H3K4me3 antibody ab8580. Described as above. The settings on record: peptide region: Unmod H1 variant; binder concentration: 1:2,000 dilution. Summed up: as §1
With KPKATPVKKAKKK [Unmod H1 variant K P K A T P V K K A K K K], the “peptide microarray binding signal” value came to 0.000547 ± 2.7e-05.

With KAASKAPTKKPKA [Unmod H1 variant K A A S K A P T K K P K A], the “peptide microarray binding signal” value worked out at 0.000963 ± 1.4e-05.

As for SDMIVAAIQAEKN [Unmod H1 variant S D M I V A A I Q A E K N], the “peptide microarray binding signal” value turned out to be 0.00111 ± 2.4e-05.

The same experiment, now with this note: peptide region: Unmod H1 variant; binder concentration: 1:10,000 dilution.
Turning to KPKATPVKKAKKK [Unmod H1 variant K P K A T P V K K A K K K], the “peptide microarray binding signal” value amounted to 0.00126 ± 2.2e-05.

Consider KAASKAPTKKPKA [Unmod H1 variant K A A S K A P T K K P K A], for which the “peptide microarray binding signal” value stood at 0.001027 ± 1e-05.

For SDMIVAAIQAEKN [Unmod H1 variant S D M I V A A I Q A E K N], the “peptide microarray binding signal” value stood at 0.00126 ± 4.3e-05.

The target of a further experiment is anti-H3K9me3 antibody ab8898. Described as above. The settings on record: peptide region: Unmod H1 variant; binder concentration: 1:2,000 dilution. Summed up: as §1
KPKATPVKKAKKK [Unmod H1 variant K P K A T P V K K A K K K]: the “peptide microarray binding signal” value came out at 0.0008 ± 0.00013.

As to KAASKAPTKKPKA [Unmod H1 variant K A A S K A P T K K P K A], the “peptide microarray binding signal” value was 0.000257 ± 5.3e-06.

On to SDMIVAAIQAEKN [Unmod H1 variant S D M I V A A I Q A E K N], for which the “peptide microarray binding signal” value is 0.000559 ± 2.9e-05.

Still in this experiment, the particulars now being: peptide region: Unmod H1 variant; binder concentration: 1:10,000 dilution.
On to KPKATPVKKAKKK [Unmod H1 variant K P K A T P V K K A K K K], for which the “peptide microarray binding signal” value stood at 0.000634 ± 1.2e-05.

For KAASKAPTKKPKA [Unmod H1 variant K A A S K A P T K K P K A], the “peptide microarray binding signal” value turned out to be 0.000807 ± 1.5e-05.

On to SDMIVAAIQAEKN [Unmod H1 variant S D M I V A A I Q A E K N], for which the “peptide microarray binding signal” value was determined as 0.00104 ± 2.1e-05.

A further experiment concerns the target T1, HaloTag-ATRX ADD domain (163-292). The experiment is described as above. Conditions: peptide region: H4 53-65; peptide modifications: H4K59me2; binder concentration: 50 nM. In a few lines: as §1
In the case of ETRGVLKVFLENV [H4 53-65 E T R G V L Kme2 V F L E N V], the “peptide microarray binding signal” value was 0.00674 ± 0.0001.

Still in this experiment, the particulars now being: peptide region: H4 53-65; peptide modifications: H4K59me2; binder concentration: 500 nM.
Consider ETRGVLKVFLENV [H4 53-65 E T R G V L Kme2 V F L E N V], for which the “peptide microarray binding signal” value amounted to 0.00752 ± 0.00054.

For the next experiment, the target named is HaloTag-ING2 PHD (mouse Ing2 200-280). The description is as above. The settings on record: peptide region: H4 53-65; peptide modifications: H4K59me2; binder concentration: 10 nM. Summed up: as §1
Regarding ETRGVLKVFLENV [H4 53-65 E T R G V L Kme2 V F L E N V], the “peptide microarray binding signal” value was determined as 0.0113 ± 0.00022.

The same experiment, now with this note: peptide region: H4 53-65; peptide modifications: H4K59me2; binder concentration: 100 nM.
As for ETRGVLKVFLENV [H4 53-65 E T R G V L Kme2 V F L E N V], the “peptide microarray binding signal” value turned out to be 0.00758 ± 0.0001.

The target of another experiment is anti-H3K4me3 antibody ab8580. Described as above. Conditions: peptide region: H4 53-65; peptide modifications: H4K59me2; binder concentration: 1:2,000 dilution. In a few lines: as §1
With ETRGVLKVFLENV [H4 53-65 E T R G V L Kme2 V F L E N V], the “peptide microarray binding signal” value amounted to 0.00177 ± 0.00011.

The experiment is the same for the next values; noted with them: peptide region: H4 53-65; peptide modifications: H4K59me2; binder concentration: 1:10,000 dilution.
Turning to ETRGVLKVFLENV [H4 53-65 E T R G V L Kme2 V F L E N V], the “peptide microarray binding signal” value came to 0.00394 ± 0.0003.

For a further experiment, the target named is anti-H3K9me3 antibody ab8898. The description is as above. The settings on record: peptide region: H4 53-65; peptide modifications: H4K59me2; binder concentration: 1:2,000 dilution. In a few lines: as §1
In the case of ETRGVLKVFLENV [H4 53-65 E T R G V L Kme2 V F L E N V], the “peptide microarray binding signal” value is 0.00122 ± 2.8e-05.

The same experiment, now with this note: peptide region: H4 53-65; peptide modifications: H4K59me2; binder concentration: 1:10,000 dilution.
ETRGVLKVFLENV [H4 53-65 E T R G V L Kme2 V F L E N V]: the “peptide microarray binding signal” value stood at 0.003113 ± 2.6e-05.
